Source: the supplement of paper PMC9694430
Where a name gives a salt, the structure may show the parent alone.

Tests used:
Assay in all cases: thermal shift delta Tm vs DMSO control; higher = stronger stabilization (binding)
Settings in all cases: 12.5 µM; protein concentration 2 µM
[1] = tested on: LOC_OS01G01410-cb001
Procedure, shortened: (§1)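 Rice kinase domain constructs were expressed in E. coli, purified, and tested by differential scanning fluorimetry with compound added in DMSO. Each well of a 96-well plate held 19.5 μl of 2 μM kinase in 100 mM potassium phosphate pH 7.5, 150 mM NaCl, 10% glycerol and 5 × SYPRO Orange, and fluorescence was read from 25°C to 95°C at 0.05°C/s. The melting temperature shift is the mean of triplicates, taken against protein with DMSO alone after Boltzmann fitting.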

[2] = tested on: LOC_OS01G02750-cb003
Procedure, shortened: as §1

[3] = tested on: LOC_OS01G10900-cb004
Procedure, shortened: as §1

[4] = tested on: LOC_OS01G13800-cb001
Procedure, shortened: as §1

[5] = tested on: LOC_OS01G14860-cb001
Procedure, shortened: as §1

[6] = tested on: LOC_OS01G21960-cb002
Procedure, shortened: as §1

[7] = tested on: LOC_OS01G39600-cb002
Procedure, shortened: as §1

[8] = tested on: LOC_OS01G48390-cb002
Procedure, shortened: as §1

[9] = tested on: LOC_OS01G51400-cb002
Procedure, shortened: as §1

[10] = tested on: T1, LOC_OS01G52050-cb004
T1 sequence (whole entry): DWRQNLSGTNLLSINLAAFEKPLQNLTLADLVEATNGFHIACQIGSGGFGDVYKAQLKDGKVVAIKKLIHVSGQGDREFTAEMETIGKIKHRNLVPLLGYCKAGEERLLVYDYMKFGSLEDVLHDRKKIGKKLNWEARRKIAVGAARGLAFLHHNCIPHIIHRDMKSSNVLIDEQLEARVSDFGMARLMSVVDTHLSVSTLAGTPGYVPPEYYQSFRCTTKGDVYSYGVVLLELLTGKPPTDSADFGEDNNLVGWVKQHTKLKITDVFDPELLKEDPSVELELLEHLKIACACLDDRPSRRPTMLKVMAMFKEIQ
Procedure, shortened: as §1

Cc1cccc(Nc2nc(NC3CCCCC3N)ncc2C(N)=O)c1 (stereo not given)
thermal shift delta Tm [1]: 0.04 °C
thermal shift delta Tm [2]: 1.48 °C
thermal shift delta Tm [3]: 0.43 °C
thermal shift delta Tm [4]: -0.24 °C
thermal shift delta Tm [5]: 1.5 °C
thermal shift delta Tm [6]: 1.75 °C
thermal shift delta Tm [7]: 0.32 °C
thermal shift delta Tm [8]: 0.09 °C
thermal shift delta Tm [9]: 0.29 °C
thermal shift delta Tm [10]: 6.64 °C

CNC(=O)c1nn(C)c2c1C(C)(C)Cc1cnc(Nc3ccc(N4CCN(C)CC4)cc3)nc1-2
thermal shift delta Tm [1]: 2.97 °C
thermal shift delta Tm [2]: 4.29 °C
thermal shift delta Tm [3]: 7.64 °C
thermal shift delta Tm [4]: -1.53 °C
thermal shift delta Tm [5]: 0.36 °C
thermal shift delta Tm [6]: 1.9 °C
thermal shift delta Tm [7]: 0.04 °C
thermal shift delta Tm [8]: 1.65 °C
thermal shift delta Tm [9]: 0.17 °C
thermal shift delta Tm [10]: 5.55 °C

CN1c2ccccc2C(=O)Nc2cnc(Nc3ccc(N4CCC(O)CC4)cc3)nc21
thermal shift delta Tm [1]: 0.94 °C
thermal shift delta Tm [2]: 1.24 °C
thermal shift delta Tm [3]: 3 °C
thermal shift delta Tm [4]: -0.58 °C
thermal shift delta Tm [5]: 0.36 °C
thermal shift delta Tm [6]: 0.64 °C
thermal shift delta Tm [7]: 0.1 °C
thermal shift delta Tm [8]: 0.29 °C
thermal shift delta Tm [9]: 0.1 °C
thermal shift delta Tm [10]: 0.63 °C

COc1cc2c(Nc3ccc(NC(=O)c4ccccc4)cc3)ncnc2cc1OCCCN1CCOCC1
thermal shift delta Tm [1]: 2.69 °C
thermal shift delta Tm [2]: 0.98 °C
thermal shift delta Tm [3]: -0.03 °C
thermal shift delta Tm [4]: 0.65 °C
thermal shift delta Tm [5]: 0.52 °C
thermal shift delta Tm [6]: 0.26 °C
thermal shift delta Tm [7]: 1.98 °C
thermal shift delta Tm [8]: 0.89 °C
thermal shift delta Tm [9]: 0.34 °C
thermal shift delta Tm [10]: 0.94 °C

C=CC(=O)N1CCC(Oc2cc3c(Nc4ccc(Cl)c(Cl)c4F)ncnc3cc2OC)CC1 [Poziotinib (HM781-36B)]
thermal shift delta Tm [1]: 0.75 °C
thermal shift delta Tm [2]: 0.07 °C
thermal shift delta Tm [3]: 0.6 °C
thermal shift delta Tm [4]: -0.34 °C
thermal shift delta Tm [5]: 0.65 °C
thermal shift delta Tm [6]: 0.36 °C
thermal shift delta Tm [7]: 1.56 °C
thermal shift delta Tm [8]: 0.49 °C
thermal shift delta Tm [9]: -0.16 °C
thermal shift delta Tm [10]: 1.24 °C

COc1cc(N2CCN(C)CC2)ccc1Nc1ncc2c(n1)N(C)c1ccccc1C(=O)N2
thermal shift delta Tm [1]: 0.72 °C
thermal shift delta Tm [2]: 1.11 °C
thermal shift delta Tm [3]: 1.07 °C
thermal shift delta Tm [4]: -0.23 °C
thermal shift delta Tm [5]: 0.43 °C
thermal shift delta Tm [6]: 0.53 °C
thermal shift delta Tm [7]: 0.75 °C
thermal shift delta Tm [8]: 0.41 °C
thermal shift delta Tm [9]: 0.22 °C
thermal shift delta Tm [10]: -0.22 °C

Nc1nc(Nc2ccc(S(N)(=O)=O)cc2)nn1C(=O)c1c(F)cccc1F
thermal shift delta Tm [1]: 4.86 °C
thermal shift delta Tm [2]: 1.06 °C
thermal shift delta Tm [3]: 0.71 °C
thermal shift delta Tm [4]: 0.59 °C
thermal shift delta Tm [5]: 5.95 °C
thermal shift delta Tm [6]: 1.73 °C
thermal shift delta Tm [7]: 4.79 °C
thermal shift delta Tm [8]: 5.9 °C
thermal shift delta Tm [9]: 0.49 °C
thermal shift delta Tm [10]: 5.43 °C

O=c1c(-c2ccc(O)cc2)coc2cc(O)cc(O)c12 [Genistein]
thermal shift delta Tm [1]: 0.67 °C
thermal shift delta Tm [2]: 0.54 °C
thermal shift delta Tm [3]: 0.86 °C
thermal shift delta Tm [4]: -0.01 °C
thermal shift delta Tm [5]: 1.11 °C
thermal shift delta Tm [6]: 0.55 °C
thermal shift delta Tm [7]: 0.12 °C
thermal shift delta Tm [8]: 0.77 °C
thermal shift delta Tm [9]: 0.12 °C
thermal shift delta Tm [10]: 1.14 °C

Cc1ncc(-c2ccnc(Nc3ccc(S(C)(=O)=O)cc3)n2)n1C(C)C
thermal shift delta Tm [1]: 2.46 °C
thermal shift delta Tm [2]: 2.34 °C
thermal shift delta Tm [3]: 0.85 °C
thermal shift delta Tm [4]: 0.21 °C
thermal shift delta Tm [5]: 7.5 °C
thermal shift delta Tm [6]: 2.32 °C
thermal shift delta Tm [7]: 2.92 °C
thermal shift delta Tm [8]: 0.66 °C
thermal shift delta Tm [9]: 0.48 °C
thermal shift delta Tm [10]: 4.34 °C

CCOc1cn(-c2ccc(F)cc2C)nc1C(=O)Nc1ccc(Oc2ccnc3cc(OC)c(OC)cc23)c(F)c1
thermal shift delta Tm [1]: 0.08 °C
thermal shift delta Tm [2]: 1.86 °C
thermal shift delta Tm [3]: 0.01 °C
thermal shift delta Tm [4]: -0.07 °C
thermal shift delta Tm [5]: 0.5 °C
thermal shift delta Tm [6]: -0.29 °C
thermal shift delta Tm [7]: 0.58 °C
thermal shift delta Tm [8]: 0.48 °C
thermal shift delta Tm [9]: 0.45 °C
thermal shift delta Tm [10]: 2.08 °C

Cc1c(Cn2c(C)nc3c(C(=O)O)cc(N4CCOCC4)cc32)cccc1C(F)(F)F
thermal shift delta Tm [1]: 0.42 °C
thermal shift delta Tm [2]: 2.18 °C
thermal shift delta Tm [3]: 0.15 °C
thermal shift delta Tm [4]: -0.48 °C
thermal shift delta Tm [5]: -0.01 °C
thermal shift delta Tm [6]: 0.56 °C
thermal shift delta Tm [7]: 0.55 °C
thermal shift delta Tm [8]: 5.45 °C
thermal shift delta Tm [9]: 0.63 °C
thermal shift delta Tm [10]: -0.39 °C

N#Cc1ccc2ncnc(NCCc3ccccc3)c2c1 [Senexin A]
thermal shift delta Tm [1]: 1.49 °C
thermal shift delta Tm [2]: 1.5 °C
thermal shift delta Tm [3]: 0.41 °C
thermal shift delta Tm [4]: 0.25 °C
thermal shift delta Tm [5]: 0.78 °C
thermal shift delta Tm [6]: 0.95 °C
thermal shift delta Tm [7]: 0.66 °C
thermal shift delta Tm [8]: 0.42 °C
thermal shift delta Tm [9]: 0.41 °C
thermal shift delta Tm [10]: 2.96 °C

CC1=C(C(=O)Nc2cc3cn[nH]c3cc2F)C(c2ccc(C(F)(F)F)cc2)CC(=O)N1 (stereo not given)
thermal shift delta Tm [1]: 0.57 °C
thermal shift delta Tm [2]: -0.19 °C
thermal shift delta Tm [3]: 0.11 °C
thermal shift delta Tm [4]: 0.54 °C
thermal shift delta Tm [5]: 0.16 °C
thermal shift delta Tm [6]: 0.33 °C
thermal shift delta Tm [7]: -0.15 °C
thermal shift delta Tm [8]: -0.18 °C
thermal shift delta Tm [9]: -0.23 °C
thermal shift delta Tm [10]: 0 °C

CC1(C)OC(=O)C=C[C@]2(C)[C@H]3CC[C@@]4(C)[C@H](c5ccoc5)OC(=O)[C@H]5O[C@]54[C@]3(C)C(=O)C[C@@H]12 [Obacunone]
thermal shift delta Tm [1]: 0.06 °C
thermal shift delta Tm [2]: 0.16 °C
thermal shift delta Tm [3]: 0.26 °C
thermal shift delta Tm [4]: 0.37 °C
thermal shift delta Tm [5]: 0.35 °C
thermal shift delta Tm [6]: 0.13 °C
thermal shift delta Tm [7]: -0.45 °C
thermal shift delta Tm [8]: 0.82 °C
thermal shift delta Tm [9]: -0.06 °C
thermal shift delta Tm [10]: 3 °C

Cn1cc(-c2cnn3c(N)c(Br)c([C@@H]4CCCNC4)nc23)cn1
thermal shift delta Tm [1]: 0.38 °C
thermal shift delta Tm [2]: 0.39 °C
thermal shift delta Tm [3]: 0.35 °C
thermal shift delta Tm [4]: 0.21 °C
thermal shift delta Tm [5]: 0.82 °C
thermal shift delta Tm [6]: 1.25 °C
thermal shift delta Tm [7]: 0.31 °C
thermal shift delta Tm [8]: 0.35 °C
thermal shift delta Tm [9]: 0.23 °C
thermal shift delta Tm [10]: 0.71 °C

COc1ccc(Cl)cc1NC(=O)Nc1cc(C)nc2ccccc12
thermal shift delta Tm [1]: 0.77 °C
thermal shift delta Tm [2]: 3.02 °C
thermal shift delta Tm [3]: 0.18 °C
thermal shift delta Tm [4]: 0.68 °C
thermal shift delta Tm [5]: 0.5 °C
thermal shift delta Tm [6]: 1.37 °C
thermal shift delta Tm [7]: -1.53 °C
thermal shift delta Tm [8]: 5.48 °C
thermal shift delta Tm [9]: 1.15 °C
thermal shift delta Tm [10]: 1.3 °C

N#Cc1ccc(-c2c(-c3ncn[nH]3)sc(N3CCOCC3)c2C#N)c(F)c1
thermal shift delta Tm [1]: 0.3 °C
thermal shift delta Tm [2]: 0.97 °C
thermal shift delta Tm [3]: 4.91 °C
thermal shift delta Tm [4]: 0.46 °C
thermal shift delta Tm [5]: 0.41 °C
thermal shift delta Tm [6]: 1.16 °C
thermal shift delta Tm [7]: 0.28 °C
thermal shift delta Tm [8]: 0.62 °C
thermal shift delta Tm [9]: 0.12 °C
thermal shift delta Tm [10]: 0.29 °C

N=C(N)NC(=N)NCCc1ccccc1 [Phenformin HCl]
thermal shift delta Tm [1]: 0.54 °C
thermal shift delta Tm [2]: 0.14 °C
thermal shift delta Tm [3]: 0.3 °C
thermal shift delta Tm [4]: -0.2 °C
thermal shift delta Tm [5]: 0.25 °C
thermal shift delta Tm [6]: 0.77 °C
thermal shift delta Tm [7]: -0.37 °C
thermal shift delta Tm [8]: 0.38 °C
thermal shift delta Tm [9]: 0.25 °C
thermal shift delta Tm [10]: 0.48 °C

O=C(NOCCO)c1ccc2cncn2c1Nc1ccc(I)cc1F
thermal shift delta Tm [1]: 1.18 °C
thermal shift delta Tm [2]: 5.7 °C
thermal shift delta Tm [3]: 1.31 °C
thermal shift delta Tm [4]: 1.55 °C
thermal shift delta Tm [5]: 3.41 °C
thermal shift delta Tm [6]: 0.59 °C
thermal shift delta Tm [7]: -0.21 °C
thermal shift delta Tm [8]: 1.12 °C
thermal shift delta Tm [9]: 0.54 °C
thermal shift delta Tm [10]: 0.41 °C
